Data: the supplement of paper PMC13380429

System: Vero E6 infected with SARS-CoV-2
Test: inhibition of SARS-CoV-2 cytopathic effect; higher = more antiviral protection, active = above 15
Details: 48 h

Measured: inhibition of SARS-CoV-2 cytopathic effect

Cc1oc2ccccc2c1CNC(=O)NCc1cccs1
inactive: 1 nM -0.41% | 8.33 nM 1.63% | 100 nM 0.18% | 833.33 nM -0.46% | 10000 nM 3.09%

CC[C@H]1[C@@H]2C[C@H]3[C@@H]4N(C)c5ccccc5[C@]45C[C@@H]([C@@H]2[C@H]5O)N3[C@@H]1O [ajmaline]
inactive: 1 nM -1.1% | 8.33 nM -2.42% | 100 nM 0.36% | 833.33 nM 0.5% | 10000 nM -1.16%

Brc1c(NC2=NCCN2)ccc2nccnc12 [brimonidine]
inactive: 1 nM 4.55% | 8.33 nM 0.66% | 100 nM 0.75% | 833.33 nM 2.72% | 10000 nM 0.94%

NC(=O)c1cccnc1 [nicotinamide]
inactive: 1 nM -0.85% | 8.33 nM 1.53% | 100 nM -1.16% | 833.33 nM 2.49% | 10000 nM 7.29%

CC12CCC(CC1=O)C2(C)C (stereo not drawn) [camphor-(+)]
inactive: 1 nM 1.23% | 8.33 nM 0.085% | 100 nM -0.16% | 833.33 nM 1.82% | 10000 nM -0.53%

Cl/C(=C\n1cncn1)c1ccc(Cl)cc1Cl [loreclezole]
inactive: 1 nM 0.42% | 8.33 nM -1.72% | 100 nM -2.63% | 833.33 nM -0.72% | 10000 nM -1.41%

O=C(O)COc1nn(Cc2ccccc2)c2ccccc12 [bendazac]
inactive: 1 nM -1.4% | 8.33 nM 2.21% | 100 nM 0.57% | 833.33 nM -1.97% | 10000 nM -2.52%

O=C(O)/C=C(/CC(=O)O)C(=O)O [cis-aconitic-acid]
inactive: 1 nM 0.99% | 8.33 nM 0.49% | 100 nM -3.45% | 833.33 nM -2.25% | 10000 nM 0.81%
